Measurements published in the supplement of paper PMC6805474.

Columns and labels:
[1] = system: Schistosoma mansoni schistosomula (LE); assay: XTT viability relative to DMSO control; higher = more viable (less active); conditions: 72 h; 10 µM
Method: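 XTT/PMS was then added for a further 24 h (72 h total) and A450 was read. % viability = (sample - heat-killed control)/(DMSO control - heat-killed control) x 100, from duplicate wells in two independent experiments.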

[2] = system: Schistosoma mansoni schistosomula (NMRI); assay: phenotypic severity score (0-4); higher = more antischistosomal effect, active = 2 or more; conditions: 10 µM
[3] = system: Schistosoma mansoni schistosomula (Liberian); assay: drug effect (1 - score/DMSO control score) (fraction); higher = more antischistosomal effect, active = 0.5 or more; extreme values may be limits of the assay; conditions: 10 µM
Procedure, shortened: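 Liberian-strain Schistosoma mansoni schistosomula, mechanically transformed from cercariae and pre-incubated at least 12 h, were exposed in duplicate (50 per well, flat-bottom 96-well plates) to 10 µM compound in Medium 199 with 5% FCS at 37 °C, 5% CO2, with 0.1% DMSO control wells. Wells were scored visually (10×) at 24, 48 and 72 h on a quarter-point scale from 3 (normal) to 0 (dead). Drug effect was derived from the mean test-well score relative to the mean DMSO-control score. Negative values were set to zero, and plates were valid only if control wells averaged at least 2.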
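Throughout, for phenotypic severity score (0-4): visual microscopic scoring of shape, motility and density changes versus 0.5% DMSO solvent controls, one point per descriptor, degeneracy or death scored 4, mean of duplicate wells.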

Row | Compound | XTT viability [1] [%] | phenotypic severity score ([2]; 24 h) | phenotypic severity score ([2]; 48 h) | phenotypic severity score ([2]; 72 h) | drug effect ([3]; 24 h) | drug effect ([3]; 48 h) | drug effect ([3]; 72 h)
1 | CCCCS(=O)(=O)Nc1ccc2cnn(C)c2c1 | 141 | 0 (inactive) | 0 (inactive) | 0 (inactive) | 0.0811 (inactive) | 0.111 (inactive) | 0.0625 (inactive)
2 | CC(C)C(NC(=O)Cc1cccc2ccccc12)C(=O)Nc1cccc(C#N)c1 (stereo not drawn) | 68.8 | 0 (inactive) | 0 (inactive) | 0 (inactive) | 0.15 (inactive) | 0.222 (inactive) | 0.333 (inactive)
3 | NS(=O)(=O)c1cncc(-c2ccc3nccc(-c4cn[nH]c4)c3n2)c1 | 98.4 | 0 (inactive) | 0 (inactive) | 0 (inactive) | 0.135 (inactive) | 0.111 (inactive) | 0.312 (inactive)
4 | COc1ccc(OC)c(NCc2ccc3nc(N)nc(N)c3c2Cl)c1 | 109 | 0 (inactive) | 2 (active) | 0 (inactive) | < 0 (inactive) | 0.05 (inactive) | 0.278 (inactive)
5 | C[C@H](C(N)=O)N1CCCC[C@H]1c1ccc(OCc2cccc(F)c2)cc1 | 118 | 0 (inactive) | 0 (inactive) | 0 (inactive) | 0.05 (inactive) | 0.0811 (inactive) | 0.212 (inactive)
6 | COc1ccc(C2=NCCN2)cc1-c1cn(-c2cccc(C3=NCCN3)c2)nn1 | 85.9 | 0 (inactive) | 0 (inactive) | 0 (inactive) | 0.1 (inactive) | 0.111 (inactive) | 0.25 (inactive)
7 | CCc1nc2ccc(Cl)cn2c1C(=O)NCc1ccc(N2CCC(c3ccc(OC(F)(F)F)cc3)CC2)cc1 | 66.8 | 1 (inactive) | 0 (inactive) | 0 (inactive) | 0.105 (inactive) | 0.0556 (inactive) | < 0 (inactive)
8 | CCN(CC)CCCN1CCN(C(=O)c2cccc(-c3noc(C(F)(F)F)n3)c2)CC1 | 97.3 | 0 (inactive) | 0 (inactive) | 1 (inactive) | 0.2 (inactive) | 0.111 (inactive) | 0.25 (inactive)
9 | CC(=O)NC[C@@H]1CN(c2ccc(N3CCOCC3)c(F)c2)C(=O)O1 | 94.2 | 0 (inactive) | 0 (inactive) | 0 (inactive) | 0.227 (inactive) | 0.2 (inactive) | 0.182 (inactive)
10 | O=C1N(Cc2cc3ccccc3s2)CC2CN(Cc3ccccc3)CCN12 (stereo not drawn) |  | 0 (inactive) | 0 (inactive) | 0 (inactive) | 0.182 (inactive) | 0.3 (inactive) | 0.236 (inactive)
11 | CCc1nc2ccccc2n1CC(O)COc1cc(C)ccc1Cl (stereo not drawn) | 106 | 0 (inactive) | 0 (inactive) | 0 (inactive) | 0.0909 (inactive) | 0.25 (inactive) | 0.236 (inactive)
12 | FC(F)(F)c1ccc(N(c2cccnc2)C2CCN(c3ccc(C(F)(F)F)cn3)CC2)cc1 | 77.5 | 0 (inactive) | 0 (inactive) | 1 (inactive) | 0.2 (inactive) | 0.222 (inactive) | 0.312 (inactive)
13 | COc1ccc(N(CCc2cccc(C)n2)C(=O)C2CCCCC2)cc1 | 88.7 | 0 (inactive) | 2 (active) | 1 (inactive) | 0.15 (inactive) | 0.2 (inactive) | 0.111 (inactive)
14 | N#Cc1ccc(-c2ccc(OCC(N)=O)cc2)cc1 | 73.9 | 0 (inactive) | 1 (inactive) | 0 (inactive) | 0.182 (inactive) | 0.2 (inactive) | 0.127 (inactive)
15 | CCOc1ccc(OCC(=O)Nc2cc(C)cc(C)c2)cc1 | 67 | 0 (inactive) | 0 (inactive) | 0 (inactive) | 0.0909 (inactive) | 0.05 (inactive) | 0.158 (inactive)
16 | COc1ccc(C2=NN(C3CCCCCC3)C(=O)C2(C)C)cc1OCCCCOc1ccc(-c2nn[nH]n2)cc1 | 3.51 | 1 (inactive) | 0 (inactive) | 0 (inactive) | 0.182 (inactive) | 0.2 (inactive) | 0.127 (inactive)
17 | Nc1nc2ccc(-c3cncc(Oc4ccc(F)cc4)c3)cc2[nH]1 |  | 2 (active) | 1 (inactive) | 1 (inactive) | 0.3 (inactive) | 0.556 (active) | 0.688 (active)
18 | Cc1ncc(-c2ccnc(Nc3ccc(S(C)(=O)=O)cc3)n2)n1C(C)C | 66.9 | 0 (inactive) | 0 (inactive) | 0 (inactive) | 0.15 (inactive) | 0.135 (inactive) | 0.167 (inactive)
19 | COc1ccc(Cl)cc1NC(=O)CN(C)C(=O)c1cnn(-c2ccccc2)n1 | 78.4 | 0 (inactive) | 0 (inactive) | 0 (inactive) | 0.2 (inactive) | 0.351 (inactive) | 0.389 (inactive)
20 | Cc1ccc2c(c1C)NC(=O)C21NN=C(c2ccccc2)S1 (stereo not drawn) | 125 | 2 (active) | 0 (inactive) | 0 (inactive) | < 0 (inactive) | 0.135 (inactive) | 0.222 (inactive)

Row | Compound | XTT viability [1] [%] | phenotypic severity score ([2]; 24 h) | phenotypic severity score ([2]; 48 h) | phenotypic severity score ([2]; 72 h) | drug effect ([3]; 24 h) | drug effect ([3]; 48 h) | drug effect ([3]; 72 h)
21 | O=C(Nc1nnc(-c2ccc(Cl)s2)o1)c1ccc(Cl)s1 | -3.4 | 2 (active) | 4 (active) | 4 (active) | < 0 (inactive) | < 0 (inactive) | < 0 (inactive)
22 | CC(Oc1ccccc1)C(=O)Nc1nc(-c2ccccn2)cs1 (stereo not drawn) | 59.4 | 2 (active) | 0 (inactive) | 4 (active) | 0.297 (inactive) | 0.5 (active) | 0.625 (active)
23 | O=C(C1CCN(c2cc(-n3cccc3)ncn2)CC1)N1CCc2ccccc2C1 |  | 0 (inactive) | 0 (inactive) | 1 (inactive) | 0.05 (inactive) | 0.111 (inactive) | 0.333 (inactive)
24 | Nc1ncnc2[nH]nc(Cc3cccc4ccccc34)c12 | 94.1 | 1 (inactive) | 2 (active) | 3 (active) | 0.243 (inactive) | 0.333 (inactive) | 0.562 (active)
25 | COc1nc2ccc(Br)cc2cc1[C@@H](c1ccccc1)[C@@](O)(CCN(C)C)c1cccc2ccccc12 | 7.23 | 2 (active) | 4 (active) | 4 (active) | 0.318 (inactive) | 0.8 (active) | 0.945 (active)
26 | CCC(=O)Nc1ccccc1C(=O)Nc1ccccn1 | 87.3 | 1 (inactive) | 0 (inactive) | 0 (inactive) | 0.136 (inactive) | 0.3 (inactive) | 0.236 (inactive)
27 | CCCNC(=O)N1CCC2(CC1)CC(=O)c1cc(C)ccc1O2 | 102 | 0 (inactive) | 0 (inactive) | 0 (inactive) | 0.1 (inactive) | 0.15 (inactive) | 0.111 (inactive)
28 | COc1ccc(CN2CCOc3ccc(C(C)(O)CN(C)C)cc3C2)cc1C (stereo not drawn) | 120 | 0 (inactive) | 0 (inactive) | 1 (inactive) | 0.1 (inactive) | 0.0556 (inactive) | < 0 (inactive)
29 | CCc1ccc(C(NCc2nc(N)nc(N(C)C)n2)C(C)C)cc1 (stereo not drawn) | 99.2 | 0 (inactive) | 0 (inactive) | 0 (inactive) | < 0 (inactive) | < 0 (inactive) | 0.111 (inactive)
30 | N=C(N)c1ccc(OCCCCCOc2ccc(C(=N)N)cc2)cc1 |  | 0 (inactive) | 0 (inactive) | 0 (inactive) | < 0 (inactive) | < 0 (inactive) | < 0 (inactive)
31 | C[C@]1(O)C[C@@H](c2nc(-c3ccc4ccc(-c5ccccc5)nc4c3)c3c(N)nccn32)C1 | 64 | 0 (inactive) | 0 (inactive) | 0 (inactive) | 0.05 (inactive) | 0.027 (inactive) | 0.111 (inactive)
32 | COC(=O)c1c(NC(=O)c2c(F)c(F)c(F)c(F)c2F)sc2c1CCCCC2 |  | 2 (active) | 4 (active) | 4 (active) | 1 (active) | 1 (active) | 1 (active)
33 | O=C(NCCc1c[nH]c2ccccc12)c1cc2ccccc2oc1=O | 91.2 | 1 (inactive) | 0 (inactive) | 0 (inactive) | 0.182 (inactive) | 0.4 (inactive) | 0.455 (inactive)
34 | Cc1cc(C)n(-c2ccc(NC(=O)C3CCN(Cc4cnc(C)s4)CC3)cc2)n1 | 135 | 0 (inactive) | 0 (inactive) | 0 (inactive) | 0.1 (inactive) | 0.135 (inactive) | 0.152 (inactive)
35 | Nc1nccc2ccc(Oc3ccncc3)cc12 | 152 | 0 (inactive) | 0 (inactive) | 0 (inactive) | 0.1 (inactive) | 0.222 (inactive) | 0.375 (inactive)
36 | Cc1cc(NC(=O)c2ccc(S(=O)(=O)N(Cc3ccccc3)C(C)C)cc2)no1 | 106 | 1 (inactive) | 0 (inactive) | 0 (inactive) | 0.135 (inactive) | 0.444 (inactive) | 0.25 (inactive)
37 | O=C(Nc1cccc(Cl)c1)c1cnc(N2CCN(c3ccncc3)CC2)c(Cl)c1 | 3.67 | 2 (active) | 4 (active) | 4 (active) | 0.8 (active) | 0.946 (active) | 1 (active)
38 | COc1ccc2nc(C)cc(OCC(=O)Nc3ccccc3OC)c2c1 | 108 | 0 (inactive) | 0 (inactive) | 0 (inactive) | 0.2 (inactive) | 0.278 (inactive) | 0.25 (inactive)
39 | CCOc1ccc2cc(-c3nn(C(C)(C)C)c(N)c3C(N)=O)cnc2c1 | 75.2 | 0 (inactive) | 0 (inactive) | 0 (inactive) | 0.2 (inactive) | 0.243 (inactive) | 0.389 (inactive)
